Measured values: PubChem BioAssay
Activity calls are given as the source filed them.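 The calls were made as follows, unless noted: active = fluorescence slope after compound addition differing from the mean of all screened samples at 99.7% confidence, in either direction; inactive = the rest.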

Tests used:
[1] = inhibitors of TNFa-induced NFkB p65 translocation, primary screen, imaging, HUVEC, MLSMR starter and 10KST1 sets (AID 438;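 active = inhibition above 20% together with a positive visual image hit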;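 also: compound added about 3h40 before a 20 min TNFalpha stimulation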;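 as to inhibition: signal is the nuclear over cytoplasmic p65 intensity ratio per well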); details: HUVEC TNFa-induced p65 nuclear translocation; cell count: measured here: nuclei count (cytotoxicity indicator), at 2.08 µM; inhibition: at 2 µM, stronger effect = higher value, 0% TNFa-plus-vehicle, 100% no-TNFa wells
[2] = inhibitors of mutant huntingtin aggregation, primary screen, imaging, exon1htt(103Q)mCFP cells, high-content imaging (AID 483;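 active = visual image review flags a hit and inhibition of aggregation exceeds 20%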;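 also: compound exposure lasted 3 days before fixation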;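 as to nuclei count: percent of the per-plate median nuclei count of sample wells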); details: exon1htt(103Q)mCFP cell line, aggregate imaging, at 2 µM; inhibition of aggregation: stronger effect = higher value; nuclei count: measured here: cell count, toxicity
[3] = inhibitors of E-selectin induction by TNFa, primary screen, imaging, HUVEC, immunofluorescence, MLSMR starter and 10KST1 sets (AID 487;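 active = visually confirmed hit in the image check and inhibition above 20%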;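 as to inhibition: signal is fraction of cell area covered by stained E-selectin grains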;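 as to nuclei count: 100% = median nuclei count of all wells on the same plate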); details: HUVEC TNFalpha-induced E-selectin immunofluorescence imaging, at 2 µM; inhibition: stronger effect = higher value; nuclei count: measured here: cell number, toxicity
[4] = molecular target: Voltage-gated potassium channel subunit beta-2 (Rattus norvegicus) (UniProt P62483); test: KvBeta enzyme negative modulators, primary screen, biochemical, NADPH fluorescence (AID 622;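 active = fluorescence slope higher than the sample average by over 3 SD, cut at about -0.22 in these data, passing the limit was not always enough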;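 also: slope of raw intensity against log time taken from 70 to 1610 s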); details: recombinant KvBeta, 4-cyanobenzaldehyde reduction, at 10 µM, stronger effect = higher value
[5] = molecular target: Voltage-gated potassium channel subunit beta-2 (Rattus norvegicus) (UniProt P62483); test: KvBeta positive modulators, primary screen, biochemical, NADPH fluorescence (AID 623;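 active = NADPH fluorescence slope more negative than the mean of all samples by about 3 SD, 99.7% confidence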;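 also: fluorescence intensity change per second fitted from 20 to 320 s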); details: Recombinant KvBeta, NADPH fluorescence decrease slope, 10 min; at 10 µM; stronger effect = lower value
[6] = molecular target: Alpha-2C adrenergic receptor (Homo sapiens) (UniProt P18825); test: modulators of alpha2C/GIRK thallium flux, primary screen, cell-based, HEK293 alpha2C/GIRK1/2 (AID 624); details: thallium flux BTC fluorescence, at 10 µM, actives lie on both sides;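 also: slope of fluorescence ratio to pre-addition baseline per second over 15 to 24 s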
[7] = inhibitors of Sendai virus-induced IRF3 signaling, primary screen, TLR/RLR signaling modifier project, cell-based, Sendai virus stimulus, luciferase, 10K MLSCN set (AID 602276;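 active = inhibition at or above 50% at 10 µM; inactive = inhibition below 50%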;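 also: firefly luciferase from ISG56 promoter only with Renilla not read in this screen; 0% = Sendai virus plus DMSO and 100% = medium plus DMSO without virus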); details: HEK293 RL24 IRF3 luciferase reporter, at 10 µM, stronger effect = higher value
[8] = inhibitors of poly I:C-induced TLR3 signaling, primary screen, cell-based, poly I:C stimulus, luciferase, 10K MLSCN set (AID 602277;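 active = inhibition of the reporter signal at or above 50%; inactive = inhibition below 50%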); details: HEK293-TLR3 RL24 IRF3 luciferase reporter, at 10 µM, stronger effect = higher value

Sequence of Voltage-gated potassium channel subunit beta-2 (Rattus norvegicus) (P62483 whole entry, looked up): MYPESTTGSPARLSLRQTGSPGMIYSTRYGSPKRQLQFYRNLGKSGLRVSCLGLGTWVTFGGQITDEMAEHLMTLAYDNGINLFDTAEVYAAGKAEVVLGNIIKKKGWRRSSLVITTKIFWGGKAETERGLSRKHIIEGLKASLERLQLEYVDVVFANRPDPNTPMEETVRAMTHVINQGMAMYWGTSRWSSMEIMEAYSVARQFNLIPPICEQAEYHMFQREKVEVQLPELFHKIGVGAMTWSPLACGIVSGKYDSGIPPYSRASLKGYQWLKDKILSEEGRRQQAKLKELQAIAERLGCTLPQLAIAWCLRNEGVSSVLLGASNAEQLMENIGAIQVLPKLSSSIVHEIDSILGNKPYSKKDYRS
Sequence of Alpha-2C adrenergic receptor (Homo sapiens) (P18825 whole entry, looked up): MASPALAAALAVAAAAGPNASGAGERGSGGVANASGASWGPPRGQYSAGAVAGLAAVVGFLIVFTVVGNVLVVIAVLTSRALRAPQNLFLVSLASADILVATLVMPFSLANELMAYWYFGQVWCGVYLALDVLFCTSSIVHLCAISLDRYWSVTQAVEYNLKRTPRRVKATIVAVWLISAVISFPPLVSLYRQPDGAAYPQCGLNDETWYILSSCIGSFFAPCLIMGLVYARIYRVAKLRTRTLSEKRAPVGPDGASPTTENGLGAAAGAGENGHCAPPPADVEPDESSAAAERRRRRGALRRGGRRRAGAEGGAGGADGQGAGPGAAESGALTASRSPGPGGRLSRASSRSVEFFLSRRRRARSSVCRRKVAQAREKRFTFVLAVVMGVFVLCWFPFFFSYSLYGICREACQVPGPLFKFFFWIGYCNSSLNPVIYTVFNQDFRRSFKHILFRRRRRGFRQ

| SMILES | cell count [1] | inhibition [1] | inhibition of aggregation [2] | nuclei count [2] [%] | inhibition [3] | nuclei count [3] [%] | fluorescence slope [4] | NADPH fluorescence slope [5] | slope [6] | inhibition [7] | inhibition [8] |
| --- | --- | --- | --- | --- | --- | --- | --- | --- | --- | --- | --- |
| CCCn1c(=O)c2ccccc2n2c(SCCOc3ccccc3F)nnc12 | 574 | -10.2% (inactive) | 4.4% (inactive) | 85.2 | 0.6% (inactive) | 156 | -0.477 (inactive) | 4.6e-05 (inactive) | 0.00598 (inactive) | -3.21% (inactive) | -3.55% (inactive) |
| O=c1c2ccccc2nc(SCc2nnc(-c3ccccc3Br)o2)n1-c1ccccc1 | 379 | 2.9% (inactive) | 5.3% (inactive) | 63.9 | -18.3% (inactive) | 104 | -0.573 (inactive) | -4.9e-05 (inactive) | 0.00444 (inactive) | 0.607% (inactive) | 1.7% (inactive) |
| CCN(CC)S(=O)(=O)c1ccc2oc(C(=O)N3CCOCC3)c(C)c2c1 | 638 | -12% (inactive) | 5.2% (inactive) | 107 | -96.2% (inactive) | 92.5 | -0.543 (inactive) | -2.8e-06 (inactive) | 0.00418 (inactive) | -1.83% (inactive) | 2.02% (inactive) |
| Oc1cc(NCc2cccnc2)ccc1-c1nc2ccccc2o1 | 378 | 6.8% (inactive) | -7.8% (inactive) | 119 | -28.5% (inactive) | 123 | -0.46 (inactive) | 8.7e-06 (inactive) | 0.00562 (inactive) | -31.3% (inactive) | -152% (inactive) |
| CC(C)(C)n1nnnc1C(c1ccccc1)N1CCc2ccccc2C1 (stereo not drawn) | 481 | 2.9% (inactive) | 16% (inactive) | 115 | 11.4% (inactive) | 110 | -0.48 (inactive) | -0.000258 (inactive) | 0.00496 (inactive) | 20.4% (inactive) | 30.1% (inactive) |
| COc1ccc(C(CC(=O)O)NC(=O)c2ccccc2)cc1OC (stereo not drawn) | 317 | -1.6% (inactive) | -6.3% (inactive) | 116 | -9% (inactive) | 106 | -0.311 (inactive) | 1e-05 (inactive) | 0.00391 (inactive) | 9.8% (inactive) | 28.8% (inactive) |
| O=C(NCN1CCCCC1)c1cccnc1 | 327 | 7% (inactive) | -1.5% (inactive) | 87.9 | -20% (inactive) | 92.8 | -0.488 (inactive) | -4.4e-05 (inactive) | 0.00701 (inactive) | 5.02% (inactive) | 35.7% (inactive) |
| C=CCn1c(COc2ccccc2)nnc1SCC(=O)C(C)(C)C | 733 | 0.9% (inactive) | -8.3% (inactive) | 102 | 7.8% (inactive) | 98.4 | -0.449 (inactive) | -3.9e-05 (inactive) | 0.00312 (inactive) | 3.19% (inactive) | 22.7% (inactive) |
| O=C(NCC1COc2ccccc2O1)c1ccccc1 (stereo not drawn) | 279 | -1.7% (inactive) | -0.5% (inactive) | 104 | 7.4% (inactive) | 90.3 | -0.62 (inactive) | 3.5e-06 (inactive) | 0.00453 (inactive) | -21% (inactive) | -82.8% (inactive) |
| CC(C)c1ccc(-c2nc(N3CCOCC3)[nH]c(=O)c2C#N)cc1 | 321 | -8.9% (inactive) | -12% (inactive) | 95.4 | -32.8% (inactive) | 114 | -0.405 (inactive) | -2e-05 (inactive) | 0.00599 (inactive) | 13.1% (inactive) | 13.1% (inactive) |
| COC(=O)Nc1ccccc1C(=O)N1CCCCC1 | 403 | 9.9% (inactive) | 4% (inactive) | 120 | -25.5% (inactive) | 112 | -0.597 (inactive) | -8.5e-07 (inactive) | 0.00473 (inactive) | 6.49% (inactive) | 13.9% (inactive) |
| CN(C1CCCCC1)S(=O)(=O)c1ccc(NC(=O)c2ccco2)cc1 | 301 | 2.8% (inactive) | -6.6% (inactive) | 106 | -28.1% (inactive) | 112 | -0.399 (inactive) | -4.1e-05 (inactive) | 0.00468 (inactive) | 4.93% (inactive) | -6.73% (inactive) |
| CCOc1ccc(-c2nc(N)ncc2-c2ccccc2)c(O)c1 | 399 | 2% (inactive) | -4.3% (inactive) | 114 | -32.6% (inactive) | 67.7 | -0.581 (inactive) | -3.6e-05 (inactive) | 0.00545 (inactive) | -1.82% (inactive) | -1.28% (inactive) |
